In all, about 5,500 compounds went through this assay and about 2,000 (36%) were called active. Inconclusive results (about 18%) are left out. No stated cut-off is given here; in the data, active means normalized growth mostly below about 0.91 (no sharp cut-off); inconclusive means no clear call, values can overlap the other calls; inactive means mostly above about 0.92. This is one part of the list.
Experiment: chemical genetic growth profiling, strain panel (AID 1159580);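 further: tested at 20 µM; growth read once vehicle control cultures reached saturation at 30 °C; 1 = growth at the plate median or of vehicle wells; lower values mean less growth of the strain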
Conditions: growth OD

Measured: normalized growth

COc1c(C(C)C)oc2cc3oc(=O)ccc3cc12
active: S. cerevisiae deletion strains, locus YCL029C, strain bik1, active compounds read low 0.839 | S. cerevisiae deletion strains, locus YDL035C, strain GPR1, active compounds read low 0.749 | S. cerevisiae deletion strains, locus YDL074C, strain BRE1, active compounds read low 0.721 | S. cerevisiae deletion strains, locus YDL192W, strain arf1, active compounds read low 0.894 | S. cerevisiae deletion strains, locus YDR162C, strain NBP2, active compounds read low 0.826 | S. cerevisiae deletion strains, locus YDR318W, strain mcm21, active compounds read low 0.89 | S. cerevisiae deletion strains, locus YDR502C, strain sam2, active compounds read low 0.873 | S. cerevisiae deletion strains, locus YGL078C, strain dbp3, active compounds read low 0.911 | S. cerevisiae deletion strains, locus YGL086W, strain mad1, active compounds read low 0.883 | S. cerevisiae deletion strains, locus YGL248W, strain PDE1, active compounds read low 0.869 | S. cerevisiae deletion strains, locus YGR135W, strain pre9, active compounds read low 0.779 | S. cerevisiae deletion strains, locus YGR252W, strain gcn5, active compounds read low 0.55 | S. cerevisiae deletion strains, locus YHR030C, strain SLT2, active compounds read low 0.885 | S. cerevisiae deletion strains, locus YHR129C, strain ARP1, active compounds read low 0.901 | S. cerevisiae deletion strains, locus YHR200W, strain rpn10, active compounds read low 0.915 | S. cerevisiae deletion strains, locus YIL066C, strain RNR3, active compounds read low 0.801 | S. cerevisiae deletion strains, locus YJL095W, strain BCK1, active compounds read low 0.722 | S. cerevisiae deletion strains, locus YJR043C, strain POL32, active compounds read low 0.764 | S. cerevisiae deletion strains, locus YJR075W, strain HOC1, active compounds read low 0.877 | S. cerevisiae deletion strains, locus YKL009W, strain mrt4, active compounds read low 0.745 | S. cerevisiae deletion strains, locus YKR001C, strain vps1, active compounds read low 0.777 | S. cerevisiae deletion strains, locus YLR330W, strain CHS5, active compounds read low 0.874 | S. cerevisiae deletion strains, locus YLR342W, strain FKS1 (second series), active compounds read low 0.661 | S. cerevisiae deletion strains, locus YLR418C, strain cdc73, active compounds read low 0.703 | S. cerevisiae deletion strains, locus YML032C, strain rad52, active compounds read low 0.855 | S. cerevisiae deletion strains, locus YMR223W, strain ubp8, active compounds read low 0.9 | S. cerevisiae deletion strains, locus YMR263W, strain SAP30, active compounds read low 0.887 | S. cerevisiae deletion strains, locus YNL067W, strain RPL9B, active compounds read low 0.862 | S. cerevisiae deletion strains, locus YNL153C, strain GIM3, active compounds read low 0.859 | S. cerevisiae deletion strains, locus YNL233W, strain BNI4, active compounds read low 0.806 | S. cerevisiae deletion strains, locus YNL271C, strain bni1, active compounds read low 0.889 | S. cerevisiae deletion strains, locus YNL298W, strain CLA4, active compounds read low 0.802 | S. cerevisiae deletion strains, locus YNL307C, strain MCK1, active compounds read low 0.51 | S. cerevisiae deletion strains, locus YNR052C, strain pop2, active compounds read low 0.884 | S. cerevisiae deletion strains, locus YOR184W, strain ser1, active compounds read low 0.828 | S. cerevisiae deletion strains, locus YPL055C, strain LGE1, active compounds read low 0.755 | S. cerevisiae deletion strains, locus YPR163C, strain tif3, active compounds read low 0.769 | S. cerevisiae deletion strains, locus YPR167C, strain met16, active compounds read low 0.895 | S. cerevisiae deletion strains, strain wtn01, active compounds read low 0.887 | S. cerevisiae strains, strain wild type, active compounds read low 0.899
inactive: S. cerevisiae deletion strains, locus YBR021W, strain FUR4, active compounds read low 0.915 | S. cerevisiae deletion strains, locus YBR229C, strain ROT2, active compounds read low 0.987 | S. cerevisiae deletion strains, locus YDL101C, strain DUN1, active compounds read low 0.918 | S. cerevisiae deletion strains, locus YDL185W, strain tfp1, active compounds read low 0.933 | S. cerevisiae deletion strains, locus YDR101C, strain arx1, active compounds read low 0.929 | S. cerevisiae deletion strains, locus YDR388W, active compounds read low 0.935 | S. cerevisiae deletion strains, locus YEL061C, strain CIN8, active compounds read low 0.933 | S. cerevisiae deletion strains, locus YER110C, active compounds read low 0.914 | S. cerevisiae deletion strains, locus YER155C, strain BEM2, active compounds read low 0.972 | S. cerevisiae deletion strains, locus YER167W, strain BCK2, active compounds read low 0.921 | S. cerevisiae deletion strains, locus YHR079C, strain IRE1 (second series), active compounds read low 0.954 | S. cerevisiae deletion strains, locus YHR094C, strain hxt1, active compounds read low 0.967 | S. cerevisiae deletion strains, locus YIL073C, strain SPO22, active compounds read low 0.838 | S. cerevisiae deletion strains, locus YIL125W, strain kgd1, active compounds read low 0.971 | S. cerevisiae deletion strains, locus YIR030C, strain dcg1, active compounds read low 0.941 | S. cerevisiae deletion strains, locus YJL134W, strain LCB3, active compounds read low 0.983 | S. cerevisiae deletion strains, locus YJL168C, strain set2, active compounds read low 0.957 | S. cerevisiae deletion strains, locus YJL187C, strain SWE1 (second series), active compounds read low 0.883 | S. cerevisiae deletion strains, locus YKL068W, active compounds read low 0.965 | S. cerevisiae deletion strains, locus YKL085W, strain MDH1 (second series), active compounds read low 0.958 | S. cerevisiae deletion strains, locus YKL085W, strain MDH1, active compounds read low 0.958 | S. cerevisiae deletion strains, locus YLR039C, strain RIC1, active compounds read low 0.944 | S. cerevisiae deletion strains, locus YLR058C, strain SHM2, active compounds read low 0.932 | S. cerevisiae deletion strains, locus YLR102C, strain apc9, active compounds read low 0.946 | S. cerevisiae deletion strains, locus YLR262C, strain YPT6, active compounds read low 0.971 | S. cerevisiae deletion strains, locus YLR268W, strain sec22, active compounds read low 0.888 | S. cerevisiae deletion strains, locus YLR371W, strain rom2, active compounds read low 0.951 | S. cerevisiae deletion strains, locus YML016C, strain PPZ1, active compounds read low 0.958 | S. cerevisiae deletion strains, locus YML124C, strain tub3, active compounds read low 0.96 | S. cerevisiae deletion strains, locus YMR078C, strain ctf18, active compounds read low 0.945 | S. cerevisiae deletion strains, locus YMR307W, strain GAS1, active compounds read low 0.743 | S. cerevisiae deletion strains, locus YNL250W, strain rad50, active compounds read low 0.932 | S. cerevisiae deletion strains, locus YOL012C, strain htz1 1.16 | S. cerevisiae deletion strains, locus YOL147C, strain pex11, active compounds read low 0.935 | S. cerevisiae deletion strains, locus YOR061W, strain CKA2, active compounds read low 0.91 | S. cerevisiae deletion strains, locus YOR069W, strain VPS5, active compounds read low 0.967 | S. cerevisiae deletion strains, locus YOR136W, strain idh2, active compounds read low 0.943 | S. cerevisiae deletion strains, locus YOR144C, strain elg1, active compounds read low 0.963 | S. cerevisiae deletion strains, locus YOR316C, strain cot1, active compounds read low 0.957 | S. cerevisiae deletion strains, locus YPR119W, strain clb2, active compounds read low 0.957 | S. cerevisiae deletion strains, locus YPR141C, strain kar3, active compounds read low 0.952

Source: PubChem BioAssay AID1159580 (chemical genetic matrix, 2015)
